# The list is not random: actives were taken first. Their share in the collection is about 3.6%.
# KKLEB cytotox: reduces viability of KKLEB cystic fibrosis airway cells | KKLEB CF airway cells viability, ATPlite luminescence, overnight; hits give low values; cells stimulated with P. aeruginosa culture filtrate | activity change (cytotoxicity), % at 5 µM | 360,000 compounds, 0.36% hits;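 active = corrected activity change at or below -50% at 5 µM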
# Mdm2 MdmX PPI: disrupts the human Mdm2-MdmX interaction | inhibition, % at 8 µM | SaOS-2 split-luciferase Mdm2/MdmX complementation, luminescence | AID 485346 | 330,000 compounds, 3% hits;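 active = inhibition of at least 50% at 8 µM in the primary screen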
# Target sequence (O15151 whole entry, looked up): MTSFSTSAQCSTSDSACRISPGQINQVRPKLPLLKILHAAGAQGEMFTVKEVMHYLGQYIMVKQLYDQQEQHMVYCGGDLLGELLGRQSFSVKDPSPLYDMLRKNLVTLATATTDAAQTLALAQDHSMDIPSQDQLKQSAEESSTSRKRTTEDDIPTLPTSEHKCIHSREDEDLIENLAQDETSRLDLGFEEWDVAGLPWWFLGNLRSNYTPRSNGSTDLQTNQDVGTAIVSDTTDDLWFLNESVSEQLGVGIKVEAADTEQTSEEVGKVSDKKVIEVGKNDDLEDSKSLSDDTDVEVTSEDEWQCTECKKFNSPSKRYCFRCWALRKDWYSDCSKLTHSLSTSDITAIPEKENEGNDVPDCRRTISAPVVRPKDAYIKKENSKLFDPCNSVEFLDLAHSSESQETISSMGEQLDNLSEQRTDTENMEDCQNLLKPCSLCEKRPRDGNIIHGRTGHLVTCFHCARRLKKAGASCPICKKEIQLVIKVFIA
# Target sequence (Q00987 whole entry, looked up): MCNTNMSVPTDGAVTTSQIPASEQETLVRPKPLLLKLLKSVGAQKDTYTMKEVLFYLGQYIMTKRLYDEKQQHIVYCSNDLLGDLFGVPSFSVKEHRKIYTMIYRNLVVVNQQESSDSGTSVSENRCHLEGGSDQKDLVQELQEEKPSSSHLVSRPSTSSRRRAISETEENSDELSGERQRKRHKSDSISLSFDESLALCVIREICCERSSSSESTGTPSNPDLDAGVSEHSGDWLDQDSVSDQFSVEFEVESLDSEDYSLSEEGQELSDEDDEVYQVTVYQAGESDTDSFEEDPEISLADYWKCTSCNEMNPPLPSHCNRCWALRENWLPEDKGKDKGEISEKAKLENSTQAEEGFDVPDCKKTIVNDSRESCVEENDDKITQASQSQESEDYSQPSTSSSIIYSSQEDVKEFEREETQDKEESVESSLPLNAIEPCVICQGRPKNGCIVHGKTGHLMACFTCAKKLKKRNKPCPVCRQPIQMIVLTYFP
# LGR2 inh: blocks bursicon-induced cAMP signaling via Drosophila LGR2. HEK293 LGR2, CRE-luciferase, bursicon-stimulated, 4 h. inhibition, % at 9.99 µM. 380,000 compounds, 0.35% hits. AID 720647;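 active = drop in luminescence signal, shown as inhibition above about 50% in the replicate tests, limit read from the data, passing the limit was not always enough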;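 also: agonist challenge used bursicon conditioned medium at about half maximal strength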
# CF NFkB inh: inhibitors of cystic fibrosis induced NF-kB; KKLEB NF-kB-GFP reporter, PAF-induced, GFP fluorescence overnight; inhibition, % at 5 µM; 360,000 compounds, 0.86% hits; AID 588850;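 active = at least 50% inhibition at 5 µM, scaled per plate between neutral and stimulator controls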;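 also: PAF is a Pseudomonas aeruginosa culture filtrate used as stimulus; plate controls were PAF-stimulated DMSO wells for no effect and unstimulated DMSO wells for full effect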
# HSP90 inh: HSP90 refolding inhibition in rabbit reticulocyte lysate. 290,000 compounds, 0.91% hits. luciferase refolding luminescence, 3 h. inhibition, % at 5.6 µM;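 active = inhibition above the screen-wide mean plus 3 SD, computed separately per campaign, cut at about 16% in these data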;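 also: 0% = DMSO wells and 100% = 60 µM geldanamycin wells; inhibitors lower the luminescence because luciferase stays unfolded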
# Peg3 prom inh: inhibitors of Peg3 promoter; HeLa PEG-Prom luciferase reporter, luminescence, overnight; 360,000 compounds, 1.7% hits; AID 588405; inhibition, % at 20 µM;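 active = inhibition of at least 50% at 20 µM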
# Starred values were filed as active, the others as inactive; nt = not tested or not shown.
SMILES,KKLEB cytotox,Mdm2 MdmX PPI,LGR2 inh,CF NFkB inh,HSP90 inh,Peg3 prom inh
COCC(=O)Nc1ccc2c(c1)[C@H]1C[C@@H](CC(=O)NC3CCCC3)O[C@@H](CO)[C@H]1O2,nt,nt,5,nt,nt,nt
CC=Cc1ccc2n(c1=O)C[C@@H]1[C@@H](CO)[C@H](C(=O)NCCC)N(C(=O)c3cccnc3)[C@H]21 (mixture of isomers),nt,nt,0,nt,nt,nt
CC1OC(CC(=O)O)CC2=C1C(=O)c1c(O)cccc1C2=O (configuration not stated),-105*,nt,99*,101*,nt,100*
CCc1nc2ccc(C(=O)NCCc3c[nH]c4ccccc34)cn2c1N(C)CCCc1ccccc1,17,nt,13,-42,nt,61*
Cc1ccc(CNc2nc(NCC3CC3)nc3ccsc23)c(C)c1,-17,nt,2,29,nt,77*
O=C(C[C@@H]1CC[C@@H]2[C@H](COC[C@@H](O)CN2Cc2ccc(C(F)(F)F)cc2)O1)NCCc1ccccc1,nt,nt,9,nt,nt,nt
CCOC(=O)c1ccccc1N/C=C/C(=O)c1cccs1,7,-6,-46,-33,2,-67
CC(=O)NNc1nc2ccccc2s1,3,-18,nt,-3,3,4
NC(CO)c1csc(NC(=O)Nc2ccccc2Cc2ccccc2)n1 (configuration not stated),0,nt,2,3,nt,11
CC(=NNc1nc2ccccc2o1)c1cc2ccccc2cn1,-7,nt,-72,-10,nt,89*
O=C(Oc1c(CN2CCOCC2)cc(Cl)c2cccnc12)c1ccccc1,2,47,19,6,3,42
Cc1cc(C)c(S(=O)(=O)/N=C2\C=C(NS(=O)(=O)c3ccccc3)C(=O)c3ccccc32)c(C)c1,21,36,-5,51*,-5,10
Oc1c(/C=N/c2ccccn2)sc2ccccc12,3,-27,-82,-3,3,-158
Cc1ccc(NS(=O)(=O)c2cc(NC(=O)c3ccc4c(c3)NC(=O)CS4)ccc2Cl)c(C)c1,7,21,3,-16,5,52*
O=C1N=c2ccccc2=C1c1sc(=S)n(Cc2ccccc2Cl)c1O,5,14,-5,-1,-4,83*
CN(C)c1ccc(N=Nc2nccs2)cc1,-32,nt,86*,-30,nt,-60
COc1ccc(CCNC2=C(Cl)C(=O)N(CCc3ccc(OC)c(OC)c3)C2=O)cc1OC,-12,20,nt,-2,-1,80*
O=C(O)c1ccc(N=Nc2c(O)[nH]c3ccccc23)cc1,3,-122,31,-13,41*,11
Cc1ccc(S(=O)(=O)N(C)C[C@H]2OCCCC[C@@H](C)Oc3ccc(NS(=O)(=O)c4cn(C)cn4)cc3C(=O)N([C@@H](C)CO)C[C@@H]2C)cc1,nt,nt,1,nt,nt,nt
CCC(=O)N1CC[C@@H]2[C@H](CO)Nc3ccc(C#Cc4cccnc4)cc3[C@@H]21,nt,nt,9,nt,nt,nt
CC(C)Cn1c(N)c(C(=O)COC(=O)c2cc(F)cc(F)c2)c(=O)n(C)c1=O,16,-2,9,-49,2,5
CSC(=Nc1ccccc1)N=C(SCc1ccccc1)N(C)C,-11,nt,76*,37,nt,96*
COC(=O)[C@@H]1[C@@H](CO)[C@@H]2Cn3c(ccc(/C=C/c4ccccc4)c3=O)[C@@H]2N1C(=O)CC1CC1,nt,nt,-5,nt,nt,nt
Cc1ccc(NC(=O)c2cc(N3C(=O)C=CC3=O)ccc2N2CCOCC2)cc1,1,nt,4,12,-3,108*
COc1ccc(CN(C)C[C@H]2Oc3c(NS(C)(=O)=O)cccc3C(=O)N([C@@H](C)CO)C[C@H]2C)cc1,nt,nt,-6,nt,nt,nt
SMILES,KKLEB cytotox,Mdm2 MdmX PPI,LGR2 inh,CF NFkB inh,HSP90 inh,Peg3 prom inh
COc1ccc(-c2cccc(NC(=O)c3ccco3)c2)nn1,-21,0,2,0,nt,16
Cc1cc(C)cc(N2C(=O)C=CC2=O)c1,-34,nt,nt,89*,nt,106*
C=CCNc1nc(NCc2ccc(NC(C)=O)cc2)c2sc(-c3ccccc3)cc2n1,-60*,nt,22,-7,nt,-116
O=C(Nc1ccc(-c2csc(Nc3ccccc3)n2)cc1)c1ccccc1,-9,-6,-68,-44,-3,-24
CCC(=O)NC(c1ccc(C)cc1)c1cc([N+](=O)[O-])c2cccnc2c1O (configuration not stated),-4,nt,22,2,4,53*
Cc1ccc(S(=O)(=O)Nc2ccc3c(c2)CC(=O)N([C@H](C)CO)C[C@H](C)[C@H](CN(C)S(C)(=O)=O)O3)cc1,nt,nt,-11,nt,nt,nt
CCCn1nc([N+](=O)[O-])c(C(C#N)c2nc3ccccc3o2)c(Cl)c1=O (configuration not stated),6,-17,17,13,0,19
Cc1ccc(-c2cc(C(=O)Nc3ccccc3C(N)=O)c3ccccc3n2)o1,-11,29,6,-12,nt,52*
COc1cc2c(cc1NC(=O)C(Cl)Cl)-c1ccc(NC(=O)C(Cl)Cl)cc1C2,-14,nt,0,-10,nt,96*
CCOc1ccccc1C(=O)N(Cc1ccccc1)Cc1cc2cc3c(cc2[nH]c1=O)OCCO3,-62*,26,25,48,1,61*
O=C1CCc2cc(S(=O)(=O)NC3CCCCC3)ccc2N1,-2,-26,-1,-13,nt,103*
CC(=O)C(=Cc1ccc(Cl)cc1)C(=O)c1ccccc1,-23,nt,16,48,nt,99*
CO[C@@H]1CN(C)C(=O)c2cc(NC(=O)CC(F)(F)F)ccc2OC[C@H](C)N(C(=O)c2ccccc2F)C[C@@H]1C,nt,nt,5,nt,nt,nt
COc1ccc(C(=O)/C=C/C(=O)N(CC(=O)NC2CCCCC2)Cc2ccc(F)cc2)c(O)c1,-42,nt,nt,37,-2,102*
COc1ccc(C2C(C(=O)c3ccccc3)=C(C)Nc3nc4ccccc4n32)cc1OC (configuration not stated),-10,17,nt,25,0,-2
CN1CCN(c2ccc(C(=O)c3ccc(F)cc3)cc2)CC1,-3,-92,nt,2,-2,-210
C[C@@H]1CN([C@H](C)CO)S(=O)(=O)c2ccc(-c3ccccc3F)cc2O[C@@H]1CN(C)Cc1ccncc1,nt,nt,-20,nt,nt,nt
Cc1ccccc1N1C(=O)CC(Sc2nnc(-c3ccccc3)o2)C1=O (configuration not stated),3,5,nt,39,3,95*
O=C(/C=C/c1ccccc1[N+](=O)[O-])Oc1ccccc1,nt,-11,nt,nt,-3,nt
CCCC(=O)Nc1ccc2c(c1)C(=O)N(C)C[C@@H](OC)[C@H](C)CN(Cc1cccc(F)c1)[C@H](C)CO2,nt,nt,-3,nt,nt,nt
O=C(/C=C/c1ccccc1)c1ccc2ccccc2c1,8,nt,-81,-24,nt,78*
O=C(CCl)Nc1ccc(N2CCCCCC2)cc1,8,34,8,-11,-2,84*
